# Compound activity: PubChem, National Center for Advancing Translational Sciences (NCATS)
# ATXN viability: cell viability loss in ATXN counter-screen; S2 cells (HEK-293 line with an ATXN2-luciferase reporter) viability, CellTiter-Fluor protease fluorescence, 24 h; Potency, µM (top dose mostly 56.7 µM), hits mostly cytotoxic; actives 0.49% (n = 400,000); note: nearly all actives have a fitted effect of over 40% in size
# ALOX12 inh: blocks human arachidonate 12S-lipoxygenase. purified 12hLO, xylenol orange hydroperoxide absorbance. P18054. AID 1671190. actives 1.1% (n = 580,000). Potency, µM (top dose mostly 108 µM), inactives show at the top dose activity change, negative = inhibition, usual class: inhibitors; note: % is set by controls: 0 for no effect and ±100 for the full control effect
# Target sequence (P18054 whole entry, looked up): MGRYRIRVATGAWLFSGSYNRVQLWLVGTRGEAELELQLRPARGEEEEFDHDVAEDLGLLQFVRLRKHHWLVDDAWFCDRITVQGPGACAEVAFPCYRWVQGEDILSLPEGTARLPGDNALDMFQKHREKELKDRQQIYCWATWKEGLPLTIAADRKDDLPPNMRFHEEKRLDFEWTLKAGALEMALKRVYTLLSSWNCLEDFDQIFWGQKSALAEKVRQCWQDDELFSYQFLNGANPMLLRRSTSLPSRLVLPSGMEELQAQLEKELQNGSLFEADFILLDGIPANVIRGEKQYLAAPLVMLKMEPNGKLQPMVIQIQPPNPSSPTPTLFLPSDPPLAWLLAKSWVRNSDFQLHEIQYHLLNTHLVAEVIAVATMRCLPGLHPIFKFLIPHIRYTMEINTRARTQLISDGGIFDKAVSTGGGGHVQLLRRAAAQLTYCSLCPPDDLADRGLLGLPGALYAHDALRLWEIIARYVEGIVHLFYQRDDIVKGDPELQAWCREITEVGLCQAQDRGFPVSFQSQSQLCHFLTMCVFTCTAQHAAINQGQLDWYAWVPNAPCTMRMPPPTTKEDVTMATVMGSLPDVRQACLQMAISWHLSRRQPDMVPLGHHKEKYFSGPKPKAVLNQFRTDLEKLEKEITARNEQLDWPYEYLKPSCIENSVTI
#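 Hydroperoxide product was detected by ferrous iron/xylenol orange as the 573 to 405 nm absorbance ratio. Arachidonic acid at 40 uM (final) was turned over for 30 min at room temperature by 150 nM human 12hLO, pH 7.0 Hepes buffer, after 15 min compound preincubation.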
# HepG2 tox: counter-screen for TGF-b inhibitors: cytotoxicity in HepG2 cells | Potency, µM (doses to about 46.1 µM), for the others: at the top dose activity change, negative = cytotoxicity, usual class: cytotoxic | actives 0.76% (n = 410,000) | HepG2 CAGA-GFP viability, ATP luminescence, 18 h
#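 HepG2 CAGA-GFP cells (1000/well, DMEM with 1% FBS) received compound, then TGF-beta at 500 pg/mL final, and were incubated 18 hours at 37 degrees C. Viability was read by CellTiter-Glo luminescence. Media-only wells were set as complete cell-killing and DMSO as no toxicity.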
# TGFb SMAD3 inh: TGF-b pathway inhibition | HepG2 CAGA-GFP TGF-b/SMAD3 reporter, GFP fluorescence, 18 h; TGF-beta stimulated, 500 pg/mL final | Potency, µM (titrated, usually from 46.1 µM), inactives show at the top dose activity, negative = inhibition, hits mostly inhibitors | actives 1.2% (n = 410,000); note: % is set by controls: 0 for no effect and ±100 for the full control effect; nearly all actives have a fitted effect of over 65% in size
#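 HEPG2 CAGA-GFP reporter cells (1000/well, DMEM with 1% FBS) received compounds, then recombinant TGF-beta at 500 pg/mL final for 18 hours at 37 degrees C. Per-cell GFP summed per well was normalised to unstimulated and stimulated DMSO controls before curve fitting.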
# ATXN2 expr inh: ATXN2 expression inhibition. actives 0.72% (n = 360,000). HEK-293 ATXN2-luciferase reporter, luminescence, 24 h. Potency, µM (titrated, usually from 57 µM), for the others: at the top dose activity change, negative = inhibition, most hits filed as inhibitors; note: % is set by controls: 0 for no effect and ±100 for the full control effect; nearly all actives have a fitted effect of over 55% in size
#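 ATXN2-luciferase reporter cells (luciferase flanked by upstream and downstream ATXN2 gene portions) were treated 24 h at 37 °C with compounds at up to 57 uM. SteadyGlo luminescence gave expression; GF-AFC fluorescence gave viability.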
# * marks the source's active call; other numbers are inactive results; i = inactive; ? = inconclusive; . = no result shown; ! = a repeat was not active. An excerpt weighted towards active compounds, which were near 2.7% of everything screened. Calls come from the whole dose curve; as a rule, active = well fitted curve in the direction sought with a large enough effect; inconclusive = small, poorly fitted or top-dose-only effect, or another doubt; inactive = no such curve, though single readings can be large; an effect the other way counts as inactive or inconclusive. Potency is the fitted concentration of half-maximal effect.
SMILES,ATXN viability,ALOX12 inh,HepG2 tox,TGFb SMAD3 inh,ATXN2 expr inh
O=C1CC(Nc2ccccc2)C(=O)N1c1ccc(N2CCOCC2)cc1 (stereo not given),i,0%,-17%,-5%,1%
COc1ccc(NC(=O)CCCS(=O)(=O)c2nc(-c3ccc(OC)c(OC)c3)cc(C(F)(F)F)n2)cc1OC,.,-19%,-101%,2.5µM*,.
COCC(C)n1c(C)cc(C(=O)Cn2cnc3scc(-c4ccc(C)cc4)c3c2=O)c1C (stereo not given),.,1%,.,.,.
Nc1ncnc2c1ncn2[C@@H]1O[C@H](CO)[C@@H](O)[C@@H]1O,i,12%,22%,2%,-20%
O=S(=O)(Nc1ccc2c(c1)OCCO2)c1ccc(F)c(F)c1,i,19%,-10%,-32%,5%
O=C(NCc1ccc2c(c1)OCO2)c1ccccc1Cl,i,0%,-7%,22%,13%
CCCC/C(C)=N/NC(=S)Nc1ccccc1,.,6.3µM*,.,.,.
C[C@H]1CN([C@@H](C)CO)C(=O)Cc2cc(NC(=O)Nc3ccccc3)ccc2O[C@H]1CN(C)Cc1ccccc1,28µM*,?,-82%,?,?
CN1CCN(C2=C(NS(=O)(=O)c3cccs3)C(=O)c3ccccc3C2=O)CC1,i,-13%,-27%,?,?
COc1ccc(CCN(C)C(=O)C2CCCN(C3CCN(Cc4ccccc4)CC3)C2)cc1OC (stereo not given),i,0.32µM*!,-48%,-29%,.
Cc1ccc(-n2nnnc2CNS(=O)(=O)c2ccccc2Cl)cc1,.,-8%,.,.,.
COc1cc(OC)c2c(-c3ccccc3)cc(=O)oc2c1C(CCN1CCCC(C)C1)c1ccc(N(C)C)cc1 (stereo not given),20µM*,-25%,-60%,?,?
COc1cc(C(CCN2CCCC2)c2c(OC)cc(OC)c3c(-c4ccccc4)cc(=O)oc23)cc(OC)c1OC (stereo not given),.,-3%,-78%,?,?
CC(=O)Nc1ccc(NC(=S)NC(NC(=O)c2ccc(C)cc2)C(Cl)(Cl)Cl)cc1 (stereo not given),.,32µM*,.,.,.
COc1ccc(Cl)cc1NC(=O)CSc1c2c(nc3ccccc13)CCC2,.,1%,-37%,?,.
Cc1cccc(NC(=O)CCCc2nc3ccccc3o2)c1,.,10%,.,.,.
Cc1nn(-c2cccc(Br)c2)c(C)c1[C@@H]1C=C[C@@H](NCc2cccc(C#N)c2)C1,.,7%,.,.,.
O=[N+]([O-])c1ccc(/C=N/n2cnc3ccccc32)s1,.,-13%,8.9µM*,?,?
COc1cccc2c(Nc3ccccc3O)cc(C)nc12,.,0%,.,.,.
Cc1cccc(CS(=O)(=O)c2ncc(Cl)c(C(=O)Nc3nnc(C(C)C)s3)n2)c1,28µM*,?,11µM*!,11µM*,-35%
c1ccc(-c2cc(-c3nc(-c4ccccn4)no3)c3ccccc3n2)cc1,i,8%,-30%,-16%,4%
O=C(c1cccs1)N1CCN(C(=O)c2cccs2)C1=S,.,?,-50%,6.3µM*,?
COc1cccc2cc(C(=O)Oc3ccccc3)c(=O)oc12,i,-3%,17%,6%,.
CC(=O)c1ccc(Nc2ccc([N+](=O)[O-])c3nonc23)cc1,?,-4%,-19%,11µM*,.
CCOc1ccc(/C=C/C(=O)c2ccc(Cl)cc2)cc1,.,2%,.,.,.
SMILES,ATXN viability,ALOX12 inh,HepG2 tox,TGFb SMAD3 inh,ATXN2 expr inh
CC1CCC(C(C)C)C(OC(=O)Cn2c(-c3ccc(Cl)cc3)[n+](C)c3ccccc32)C1 (stereo not given),?,0%,11µM*,?,?
CCNC(=O)NC(=O)C(C)N(C)Cc1ccco1 (stereo not given),.,-8%,.,.,.
O=C(COc1ccccc1Cl)Nc1ccc(N2CCN(C(=O)c3ccccc3)CC2)cc1,?,2%,-28%,?,18µM*
Cc1cc(Br)cn2c(Cc3ccccc3)c(-c3ccco3)nc12,?,?,-2%,-29%,14%
NC(=S)NN=C1CSSC1,i,.,11µM*,10µM*,.
CCc1c(C)sc(NC(=O)c2cc(-c3cc(OC)ccc3OC)on2)c1C#N,.,0%,2%,2%,14µM*
Cc1ccc(C(=O)Nc2nnc(S(=O)(=O)N3c4ccccc4CC3C)s2)cc1 (stereo not given),i,-13%,-24%,-29%,9%
Cc1ccc(OCC(=O)Nc2cc(-c3nc4cc(Cl)ccc4o3)ccc2C)c(C)c1,.,.,6%,-5%,.
CCc1cccc(NC(=O)c2n[nH]c(=O)c3ccccc23)c1,.,4%,.,.,.
O=C(/C=C/c1ccc(O)c(O)c1)c1ccccc1O,?,7.1µM*,-29%,-26%,85%
COc1cc(CCC2CCN(C(=O)Nc3ccccc3OC)CC2)cc(OC)c1,.,2%,.,.,.
CC(C)(C)C(=O)C(Cl)C(=O)Nc1ccccc1 (stereo not given),i,-9%,8.9µM*,?,.
Clc1ccc(/C=C/c2nc3ccccc3[nH]2)c(Cl)c1,i,-29%,-58%,?,?
Cc1ccc(-n2nc(C)c3c(C(=O)NC4CCN(Cc5ccccc5)CC4)cc(C)nc32)cc1,.,7.1µM*,.,.,.
Cc1ccc(S(=O)(=O)Nc2ccc(Br)cc2/C=N/n2cnnc2)cc1,i,45µM*,-21%,?,?
O=C(Nc1cccc(S(=O)(=O)N2CCOCC2)c1)c1ccc(OCc2cn3ccccc3n2)cc1,.,34%,.,.,.
O=C(O)c1ccccc1NS(=O)(=O)c1ccc(NN=Cc2ccc(F)cc2)c([N+](=O)[O-])c1,i,.,-2%,0%,-20%
Cc1c(CCC(C)C)c(=O)oc2cc(OCCC(C)C)ccc12,.,-2%,.,.,.
Cc1c(C(=O)N/N=C/c2ccc(Cl)cc2)[nH]c2ccc(Cl)cc12,?,1%,10µM*,2µM*,.
CSc1ccc(CN2CCC(Cc3ccccc3)CC2)cc1,?,1.6µM*,-29%,-15%,.
CC1CCN(Cc2c(C(=O)N/N=C/c3ccccc3O)nnn2-c2nonc2N)CC1,i,13%,-12%,-26%,3.2µM*
Cc1ccc(NC(=O)CSCc2ccco2)cc1,i,0%,-1%,-4%,19%
CSc1cccc(N2CC(C(=O)Nc3cccc(S(=O)(=O)N4CCCC4)c3)CC2=O)c1 (stereo not given),i,28µM*,-23%,?,-7%
COc1ccc(-c2cc(C(F)(F)F)nc(S(=O)(=O)CCCC(=O)Nc3ccccc3C(F)(F)F)n2)cc1OC,.,?,-3%,2.8µM*,.
COC(=O)CN(C(=S)Nc1ccc(F)cc1)C1CC(=O)N(c2ccc(OC)cc2)C1=O (stereo not given),i,32µM*,-9%,17%,-7%
COc1ccc(CCN2CC(C#N)=C3c4cc(OC)c(OC)cc4CCN3C2)cc1OC,?,9%,-29%,-13%,-12%
